# Measurements taken from PubChem BioAssay AID1259343 (VanderVen Lab, College of Veterinary Medicine, Cornell …, 2017).
# The whole screen tested about 6,200 compounds, of which about 2,900 (47%) were called active. So high a share suggests a set chosen from earlier hits. This is one part of the list. A number with no mark means an inactive call. No stated cut-off is given here; in the data, active means inhibition above about 50%; inactive means the rest.
# Assay: Mycobacterium tuberculosis growth inhibition, primary screen (AID 1259343)
# Conditions: inhibition: at 10 µM, hits give high values; outcome: 10 uM
row,SMILES,inhibition
1,O=[N+]([O-])c1ccc(C2SCCS2)cc1,-11.2%
2,CC(C)=CCCC(C)(O)c1cc(C(N)=O)no1 (stereo not given),32.2%
3,Oc1ccc(N=Nc2nn[nH]n2)c(O)c1,61.7% (active)
4,Cc1ccc(C2CC2C(=O)NC(C)c2nc(C3CCCC3)no2)s1 (stereo not given),29.8%
5,CC(C)(C)c1ccc(CC2CCN(C(=O)CCCl)CC2)cc1,82% (active)
6,Cc1csc2nc(CNc3ccc(NC(=O)C4CC4)cc3C(F)(F)F)cc(=O)n12,10.5%
7,COc1cccc(C(=O)Nc2cc(C)nn2-c2nc(C)c(C)c(=O)[nH]2)c1OC,7.56%
8,S=c1[nH]nc(-c2cccc(Br)c2)o1,62.1% (active)
9,CN(Cc1ccc2nsnc2c1)Cc1nc(COc2ccccc2)no1,65.2% (active)
10,N#Cc1c(NC(=O)CC2(CC(=O)O)CCCC2)sc2c1CCCC2,inactive
11,CC1(C)CC(=O)CC(=NNC(=S)NC2CCCCC2)C1,34.4%
12,O=C(Nc1ccc(Oc2ccccc2F)cc1)C1CCN(C(=O)C2CCCCO2)CC1 (stereo not given),88.7% (active)
13,CC(C)c1ccc(NS(=O)(=O)C2CC2)cc1,30.9%
14,CCCCc1ccc(-n2c(C)c(C)n3c4c(=O)n(CCCO)c(=O)n(C)c4nc23)cc1,46.3%
15,CS(=O)(=O)c1nnnn1-c1ccccc1Cl,95.7% (active)
16,CC(C)c1ccc(Nc2nccc3c2ncn3Cc2ccccc2)cc1,73% (active)
17,c1nc(NC2CCCCCC2)c2c3c(sc2n1)CCCC3,94.5% (active)
18,CCC1(C)Oc2ccccc2C2CC(c3ccccc3)=NN21 (stereo not given),-17%
19,CN(Cc1cccc(F)c1)C(=O)c1ccc(NC(=O)C2CC2)s1,-11.3%
20,CCOC(C)C(=O)Nc1nc2c(s1)CC(c1ccccc1)CC2 (stereo not given),35.4%
21,COc1ccc2c(c1)OCc1c-2oc2cc(OC)ccc12,81.8% (active)
22,O=S(=O)(Nc1ccc(Cl)cc1)c1ccc(Cl)s1,-18.5%
23,O=C1C(=Cc2ccc(F)cc2)CSc2ccc(F)cc21,21.3%
24,COc1cc(Cc2cnc(N)nc2N)cc(OC)c1OC,98.3% (active)
25,CN(CC1COc2ccccc2O1)C(=O)NCCc1ccsc1 (stereo not given),-41.3%

row,SMILES,inhibition
1,O=C(NCC1CC1)c1csc(N2CCN(Cc3ccc(Cl)cc3)C2=O)n1,33.3%
2,O=C(CCc1nnc(CCCCc2ccccc2)o1)NCC[C@@H]1C[C@@H]2C=C[C@H]1C2,78.5% (active)
3,Cc1cc(=O)[nH]c(-n2nc(C)cc2NC(=O)c2ccccc2C)n1,101% (active)
4,Fc1ccc(-c2csc(SCc3nnc(-c4ccc(F)cc4)o3)n2)cc1,69.3% (active)
5,O=C(NC1CCN(c2ccccc2C(=O)NCc2ccc(F)cc2)CC1)c1ccc(C(F)(F)F)cc1,-29.8%
6,O=S(=O)(Nc1cc(Cl)ccc1-n1cncn1)c1ccc(F)cc1,66% (active)
7,CC(C)N(C(=O)c1ccc(-c2cccc(C(F)(F)F)c2)s1)C(C)C,66.1% (active)
8,Fc1cccc(-c2cnnc(N[C@@H]3C[C@H]3c3ccccc3)n2)c1,19.2%
9,Clc1ccccc1CSCc1csc(Cc2ccc3c(c2)OCO3)n1,11.8%
10,Cc1sc(NC(=O)CC(C)(C)CC(=O)Nc2sc(C)c(C)c2C(=O)O)c(C(=O)O)c1C,29.4%
11,NC(Cc1ccccc1)c1csc(Nc2nncc3ccccc23)n1 (stereo not given),89.8% (active)
12,CCCc1cc(=O)oc2cc(O)ccc12,55.5% (active)
13,Cn1c(CSc2ccccc2)nc2ccccc21,39%
14,CN(C)c1ccc(Nc2nc(-c3cccs3)cs2)cc1,18.8%
15,OCCNc1nc(-c2ccccc2)c2cc(Br)ccc2n1,3.07%
16,Cc1cccc(-c2nc(C)c(Cc3ccccc3)c(N3CCNCC3)n2)c1,101% (active)
17,Cc1ccc(CC(=O)Nc2ccccc2OC2CCCC2)s1,10.8%
18,Cc1cc(=O)[nH]c(-n2nc(C3CC3)cc2NC(=O)c2cc(Cl)ccc2Cl)n1,-15.9%
19,N#CCc1cc(-c2ccc(Cl)cc2)on1,72.6% (active)
20,COc1ccc(C(NC(=O)c2ccc(C)s2)C2CC2)cc1 (stereo not given),83.9% (active)
21,COc1ccc(NC(=O)c2sc(=O)n(Cc3ccccc3)c2C)cc1,5.9%
22,CN(C)C(=O)N1CCN(c2cc(-c3ccccc3)c3ccccc3n2)CC1,30.6%
23,Cc1c(NC(=S)NCc2ccccn2)c(=O)n(-c2ccccc2)n1C,92.7% (active)
24,COc1ccc(NC(=S)Nc2ccc(OC(F)F)cc2)cn1,36.5%
25,N#CC(=Cc1ccsc1)c1nc2ccccc2s1,11.6%

row,SMILES,inhibition
1,CNC(=O)c1ccccc1NC(=O)c1ccc(C)c(Br)c1,23.1%
2,N#Cc1cccc(NC(=O)c2cc(Cl)c3c(c2)OCCCO3)c1,56.4% (active)
3,CC(C)c1ccc2c(c1O)CC[C@H]1C3=C(CC[C@]21C)C(=O)OC3,45%
4,C=CCn1c(SCCCC)nc(O)cc1=O,33.7%
5,Nc1ccn(-c2ccc(Cl)c(Cl)c2)n1,96.1% (active)
6,COc1ccc(N2COc3cc4c(cc3C2)OCO4)cc1,87.2% (active)
7,O=C(O)c1cc(F)ccc1NS(=O)(=O)c1ccc(Cl)cc1,70% (active)
8,CC(C)C(=O)N1CCC(NC(=O)c2cc(C3CC3)on2)CC1,-6.02%
9,Cc1cc(NC(=O)C(C)C)n(-c2nc(C)c(C)c(=O)[nH]2)n1,-18.6%
10,Cc1ccc(CC2CC(=O)N(C3CCCCC3)C2=O)cc1 (stereo not given),36.3%
11,CCN(CC)CCCC(C)NC(=O)c1cc(-c2ccc(OC)cc2)nc2cc(C(C)(C)C)nn12 (stereo not given),58.1% (active)
12,O=C(NC1CCCC1)c1ccc(Br)o1,-20.8%
13,OCc1ccc(Oc2ccc(Br)cc2)c(F)c1,94.1% (active)
14,COc1cc2c(cc1/C=C/C(=O)N1CCc3ccccc31)OC(C)C2 (stereo not given),59.3% (active)
15,Oc1ccc(C=Nc2ccc3oc4ccccc4c3c2)c(O)c1O,95% (active)
16,CN(Cc1ccc(OC(F)F)cc1)S(=O)(=O)c1cccc(C#N)c1,28%
17,CC(C)(C)c1csc(-c2cccc(OCC(N)=O)c2)n1,35.2%
18,COc1ccccc1C(=O)Nc1cc(C)nn1-c1nc(C)cc(=O)[nH]1,99.4% (active)
19,O=C1C(=Cc2ccc(N3CCCCC3)cc2)COc2ccccc21,53% (active)
20,Brc1ccc2c(c1)CN(Cc1ccc3c(c1)OCO3)CO2,1.53%
21,O=C(Cc1cc(-c2cc3ccccc3o2)on1)N1CCCc2ccccc21,66.9% (active)
22,CCOC(=O)CNC(=O)CSc1ncnc2c1nnn2Cc1ccccc1,-26.6%
23,Cn1c(=NC(=O)c2ccc3ccccc3n2)sc2ccccc21,45.5%
24,CC(Cc1ccccc1Cl)NC(=O)c1ccccn1 (stereo not given),70.5% (active)
25,O=[N+]([O-])c1cc(S(=O)(=O)Nc2cc(Cl)ccc2-n2cncn2)ccc1Cl,67.4% (active)

row,SMILES,inhibition
1,O=C(/C=C/c1ccc([N+](=O)[O-])s1)Nc1ccc(F)cc1F,99.5% (active)
2,COC(=O)c1c(C)[nH]c(C(=O)NC(C)Cc2cccc(Cl)c2)c1C (stereo not given),30%
3,CCC1CCc2sc(C(=O)O)cc2C1 (stereo not given),85.9% (active)
4,C=CCC(=O)N1CCC(C(=O)Nc2ccc(-c3cccc(C)c3)cc2)CC1,91.9% (active)
5,Cc1ccc(-c2nc(C)c(C(C)C)c(N3CCNCC3)n2)cc1,44%
6,CC1=NN(c2ccc(Cl)cc2)C(=O)C12Cc1ccccc1N1CCCCC12 (stereo not given),19.5%
7,Nc1cccc2c([N+](=O)[O-])cccc12,8.31%
8,FC(F)Oc1ccc(-c2csc(=Nc3cccnc3)n2C2CC2)cc1,80.6% (active)
9,CC(C)c1cc(C(=O)NC2CC2)nn1-c1nc2ccccc2s1,94.4% (active)
10,O=C(c1cc(COc2ccc3c(c2)CCCC3)on1)N1CCN(C2CCCC2)C(=O)C1,69.3% (active)
11,CC1CCc2nc(NC(=O)CSC(=S)N3CCCCC3C)sc2C1 (stereo not given),32.5%
12,C=CS(=O)(=O)Oc1ccccc1,78.9% (active)
13,CC(C)Oc1ccc(C(=O)NCc2cccs2)cc1,34.9%
14,Cc1cc(N2CCCC2)ccc1NC(=O)c1cccc(NC(=O)OC(C)(C)C)c1,20.1%
15,COc1ccc(Cl)cc1C(=O)Nc1cc(C)nn1-c1nc(C)c(C)c(=O)[nH]1,100% (active)
16,CCC(CO)NC(=S)N=P(c1ccccc1)(N(CC)CC)N(CC)CC (stereo not given),81.6% (active)
17,CCOc1ccc(NC(=O)c2nc(C)n(-c3ccc(Cl)cc3)n2)cc1,94.3% (active)
18,CCOc1ccc2ccccc2c1C(=O)Nc1cc(C)nn1-c1nc(C)cc(=O)[nH]1,101% (active)
19,O=C(CCl)Nc1ccc(OC(F)F)c(Cl)c1,86.6% (active)
20,CCCCN(C)C(=O)c1cc(-c2ccc(C)s2)[nH]n1,25.6%
21,Cc1ccc(NC(=O)CC(=O)N2CCC(C(O)CC(C)C)CC2)cc1Cl (stereo not given),88.3% (active)
22,Cc1ccc(NC(=O)c2cc(C)n(C3CC3)c2C)c(C)c1,12.4%
23,CCC(=O)Nc1sc2c(c1-c1nc3ccccc3s1)CCN(C)C2,30.1%
24,Cc1nc(Cc2noc(CC3CC4CCC3C4)n2)no1 (stereo not given),66.8% (active)
25,COc1ccccc1OCCCN1C(=O)C2(OCCCO2)c2ccccc21,40.7%
